We go through eight compounds from PubChem BioAssay.

Assay [1] is described as follows: reduced mouse 2C T cell binding to pMHC/ICAM-1 vesicles – MLPCN validation set, flow cytometry, LFA-1/ICAM-1 modulator project, pilot screen (AID 2523).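 As to vesicle binding response: mean PE anti-B7-1 fluorescence of CD8+ cells relative to row control; 100% = QL9-loaded vesicles with DMSO vehicle in the same plate row.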 To be noted: 2C mouse CD8+ T cells, at 7 µM, stronger effect = lower value; double positive events: measured here: CD8+/vesicle+ event percentage. For orientation: In flow cytometry, cells or beads pass a laser one at a time.

Assay [2] has as its target Integrin beta-1 (Homo sapiens) + Integrin alpha-4 (Homo sapiens) (UniProt P13612+P05556). The experiment in a line: alpha4beta1 integrin LIBS antibody binding reduction – U937 cells, HUTS-21 mAb, flow cytometry, validation set, VLA-4 allosteric modulator project, pilot screen (AID 2674;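 active = inhibition above 50%, about 3 SD of the validation set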;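 also: antibody binding induced by the VLA-4 ligand LDV present at three times its Kd; 0% = LDV ligand with antibody and no compound and 100% = antibody without LDV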). As to conditions: HUTS-21 LIBS mAb binding, at 6.7 µM, stronger effect = higher value, binding induced by LDV ligand.

A short description of assay [3]: calorie-restriction mimetic ROS inhibitors, yeast – validation compound set, pilot screen (AID 2706;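 active = superoxide response below 65% of plate, a cut near 3 SD across the whole screen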;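 also: yeast exposed to compound for one week at 30 degrees C before staining; 100% = mean of all compound wells on the same plate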). To be noted: S. cerevisiae aging, superoxide DHE fluorescence; at 10 µM, stronger effect = lower value.
For assay [4], the target named is Beta-adrenergic receptor kinase 1 (Homo sapiens) (UniProt P25098). Description: GRK2 binders displacing RNA aptamer, biochemical, validation, human GRK2, bead flow cytometry (AID 488806;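 active = aptamer binding inhibition above 30%, about 3 SD of noise from non-fluorescent compounds; inactive = inhibition at or below 30%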). As to conditions: bead-bound GRK2, FAM-aptamer displacement, at 10 µM, stronger effect = higher value.
For assay [5], the target named is AP-2 complex subunit beta (Homo sapiens) (UniProt P63010). The experiment in a line: beta-arrestin/AP2 interaction blockers – biochemical, validation set, GST-AP2 beads, flow cytometry, pilot screen (AID 504541;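 active = inhibition above 54%, about 3 SD of non-fluorescent compounds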;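 also: AP2 carries R879A mutation and is captured from E. coli lysate; bead-bound FITC arrestin peptide fluorescence measuring arrestin peptide binding to AP2; 0% = DMSO wells and 100% = excess unlabeled arrestin peptide control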). As to conditions: FITC arrestin peptide, at 10 µM, stronger effect = higher value, AP2 beta2 appendage fragment, R879A mutant.
Assay [6] can be described thus: cytosolic pH regulators acting via V-ATPase – S. cerevisiae, pHLuorin, HTS validation (AID 504600; in the data active = response above about 15%;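 also: plate controls were DMSO for no effect and reference compound for full effect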). As to conditions: V-ATPase proton transport, at 10 µM, stronger effect = higher value.
The test system of assay [7] is anti-desmoglein-3 scFv antibody binding to human DSG3. Description: blockers of pathogenic pemphigus antibody–desmoglein-3 binding – biochemical, validation compound set, bead-based, flow cytometry, pilot screen (AID 588368;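 active = binding below the plate cutoff, the plate median minus 3 SD, with a reading above zero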;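 also: signal is the median channel fluorescence of bead-bound GFP antibody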). As to conditions: Protein G beads, DSG3-Fc, scFv-GFP binding, at 10 µM, stronger effect = lower value.
Assay [8] can be described thus: Nile Red efflux blockade in pump-expressing yeast – validation compound set, multiplex, phenotypic, pilot screen (AID 588506;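 active = efflux inhibition above 0.42, the validation set average plus 4 SD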;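 also: Nile Red retained in cells so higher fluorescence means more efflux inhibition; 0 = negative control wells and 1 = enniatin B 25 µM full block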). As to conditions: S. cerevisiae pump-expressing triplex, Nile Red efflux flow cytometry; at 10 µM; stronger effect = higher value; the pumps come from Candida albicans.
The target in assay [9] is ATP-binding cassette sub-family B member 6 (Homo sapiens) (UniProt Q9NP58). Description: blockers of ABCB6-driven porphyrin uptake – K562-ABCB6 cells, flow cytometry, validation set, pilot screen (AID 588550;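 active = inhibition above the screen-wide mean plus 3 SD, about 51%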;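 also: 0% = DMSO wells and 100% = benzethonium chloride 70 µM positive control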). As to conditions: K562-ABCB6 porphyrin accumulation, 1 h, at 10 µM, stronger effect = higher value.
The nature of assay [10]: AML differentiation inducers, ER-HoxA9 marrow cells – cell-based, GFP/MAC1 double positive, flow cytometry, validation set, primary screen (AID 588685;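 active = differentiation response of at least 50%, scaled between solvent and reference control, from cells with both markers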;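 also: compound exposure lasts four days before antibody staining and flow analysis; 0% = DMSO wells and 100% = 5 µM fulvestrant positive control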). As to conditions: stronger effect = higher value, normalized: vehicle 0, fulvestrant 100.
For assay [11], the target named is Beta-2 adrenergic receptor (Homo sapiens) (UniProt P07550). Description: agonist-induced loss of surface beta2AR – cell-based, FAP fluorogen, flow cytometry, validation set, pilot screen (AID 504459;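 active = percent response above 42, roughly 3 SD of non-fluorescent test compounds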;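 also: agonist-driven loss of surface beta2AR via internalization measured by FAP dye flow cytometry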). As to conditions: Am2.2-beta2AR cells, at 10 µM, stronger effect = higher value.
The nature of assay [12]: yeast TOR reporter LAP4-GFP level changes – cell-based, second cherry pick, flow cytometry, confirmation (AID 2621;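 active = GFP signal as percent of the solvent control above about 150%, meaning raised reporter expression, limit read from the data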;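 also: ratio of well median GFP fluorescence to plate DMSO mean so 100% = DMSO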). As to conditions: S. cerevisiae LAP4-GFP strain, 3 h, at 10 µM, stronger effect = higher value.
Assay [13] is described as follows: TOR pathway reporter MEP2-GFP, hit retest – S. cerevisiae, flow cytometry GFP, second cherry picks, confirmation (AID 2622;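 active = GFP signal above 150% of the solvent control wells, that is a rise of more than half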;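 also: median channel GFP fluorescence of all gated yeast cells per well; ratio of median GFP to plate DMSO average so 100% = DMSO level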). To be noted: S. cerevisiae MEP2-GFP strain, 3 h, at 10 µM, stronger effect = higher value.
The nature of assay [14]: retest of hits on RPL19A-GFP strain – cell-based, S. cerevisiae, flow cytometry, second cherry pick, confirmation (AID 2623;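 active = under 65% GFP response relative to DMSO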;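 also: median GFP channel fluorescence per well over the all cells gate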). As to conditions: 3 h, at 10 µM, stronger effect = lower value, 100% means same as DMSO wells.
Assay [15] can be described thus: yeast TOR pathway CIT2-GFP reporter modulation – flow cytometry, second cherry pick, single plex, confirmation (AID 2624;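 active = GFP response vs DMSO above about 150%, limit read from the data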;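 also: median green fluorescence per well over all gated yeast cells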). As to conditions: S. cerevisiae CIT2-GFP strain, 3 h, at 10 µM, stronger effect = higher value, DMSO control wells read 100%.
A short description of assay [16]: yeast AGP1-GFP fluorescence change, single-dose confirmation – cell-based, flow cytometry, S. cerevisiae, cherry pick set 2 (AID 2643;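 active = over 150 percent of DMSO response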;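 also: median GFP channel fluorescence over all cells without mother daughter split; sample median GFP divided by mean DMSO control so 100% equals DMSO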). As to conditions: S. cerevisiae AGP1-GFP strain, 3 h, at 10 µM, stronger effect = higher value.

This is one part of the list. Calls of active or inactive are those of the source.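 The calls were made as follows, unless noted: active = response below a set limit, under 55% cells CD8-positive and vesicle-bound, and CD8 cells' 90th-percentile brightness under 279; inactive = the rest.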

Sequence of Beta-adrenergic receptor kinase 1 (Homo sapiens) (P25098 whole entry, looked up): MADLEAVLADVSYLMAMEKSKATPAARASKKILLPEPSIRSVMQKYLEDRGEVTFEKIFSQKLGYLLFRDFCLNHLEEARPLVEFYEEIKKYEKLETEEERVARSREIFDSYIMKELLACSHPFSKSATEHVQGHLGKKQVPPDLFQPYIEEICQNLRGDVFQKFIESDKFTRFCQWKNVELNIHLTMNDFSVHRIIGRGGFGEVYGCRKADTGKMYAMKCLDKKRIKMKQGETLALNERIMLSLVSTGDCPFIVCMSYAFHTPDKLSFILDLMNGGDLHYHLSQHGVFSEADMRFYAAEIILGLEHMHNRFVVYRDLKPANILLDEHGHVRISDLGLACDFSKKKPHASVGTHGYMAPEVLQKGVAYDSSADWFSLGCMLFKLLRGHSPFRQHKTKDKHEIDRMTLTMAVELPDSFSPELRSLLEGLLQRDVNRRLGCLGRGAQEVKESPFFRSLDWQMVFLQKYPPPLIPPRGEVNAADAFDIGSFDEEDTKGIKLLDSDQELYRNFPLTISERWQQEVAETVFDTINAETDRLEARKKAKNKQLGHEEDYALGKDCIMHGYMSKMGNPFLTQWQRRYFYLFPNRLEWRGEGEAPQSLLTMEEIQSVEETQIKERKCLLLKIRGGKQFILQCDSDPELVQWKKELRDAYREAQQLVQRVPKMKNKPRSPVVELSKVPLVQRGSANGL
Sequence of AP-2 complex subunit beta (Homo sapiens) (P63010 whole entry, looked up, the tested form may be a part, one chain of several): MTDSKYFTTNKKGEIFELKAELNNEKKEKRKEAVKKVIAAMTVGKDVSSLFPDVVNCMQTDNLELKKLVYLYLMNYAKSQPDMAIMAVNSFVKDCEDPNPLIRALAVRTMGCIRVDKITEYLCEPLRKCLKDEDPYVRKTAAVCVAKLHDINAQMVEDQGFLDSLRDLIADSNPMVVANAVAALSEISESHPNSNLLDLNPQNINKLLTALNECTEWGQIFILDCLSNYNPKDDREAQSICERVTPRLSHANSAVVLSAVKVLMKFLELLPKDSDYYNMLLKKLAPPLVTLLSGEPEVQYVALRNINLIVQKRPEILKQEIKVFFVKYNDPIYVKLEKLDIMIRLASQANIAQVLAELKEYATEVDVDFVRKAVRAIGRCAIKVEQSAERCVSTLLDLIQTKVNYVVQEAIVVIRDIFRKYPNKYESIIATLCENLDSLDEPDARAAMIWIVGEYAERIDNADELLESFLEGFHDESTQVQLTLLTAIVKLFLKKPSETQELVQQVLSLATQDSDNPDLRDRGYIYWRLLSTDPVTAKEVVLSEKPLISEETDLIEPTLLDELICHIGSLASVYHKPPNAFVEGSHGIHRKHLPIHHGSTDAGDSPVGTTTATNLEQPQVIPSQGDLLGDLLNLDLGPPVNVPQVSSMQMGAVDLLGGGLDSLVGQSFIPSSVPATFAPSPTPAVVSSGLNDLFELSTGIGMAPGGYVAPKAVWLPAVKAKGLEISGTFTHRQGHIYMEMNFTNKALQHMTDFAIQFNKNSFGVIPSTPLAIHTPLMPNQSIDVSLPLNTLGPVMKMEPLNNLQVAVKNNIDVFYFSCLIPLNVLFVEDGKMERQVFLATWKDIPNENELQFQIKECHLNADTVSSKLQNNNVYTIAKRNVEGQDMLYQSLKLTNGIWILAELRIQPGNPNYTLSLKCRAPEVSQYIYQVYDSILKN
Sequence of ATP-binding cassette sub-family B member 6 (Homo sapiens) (Q9NP58 whole entry, looked up): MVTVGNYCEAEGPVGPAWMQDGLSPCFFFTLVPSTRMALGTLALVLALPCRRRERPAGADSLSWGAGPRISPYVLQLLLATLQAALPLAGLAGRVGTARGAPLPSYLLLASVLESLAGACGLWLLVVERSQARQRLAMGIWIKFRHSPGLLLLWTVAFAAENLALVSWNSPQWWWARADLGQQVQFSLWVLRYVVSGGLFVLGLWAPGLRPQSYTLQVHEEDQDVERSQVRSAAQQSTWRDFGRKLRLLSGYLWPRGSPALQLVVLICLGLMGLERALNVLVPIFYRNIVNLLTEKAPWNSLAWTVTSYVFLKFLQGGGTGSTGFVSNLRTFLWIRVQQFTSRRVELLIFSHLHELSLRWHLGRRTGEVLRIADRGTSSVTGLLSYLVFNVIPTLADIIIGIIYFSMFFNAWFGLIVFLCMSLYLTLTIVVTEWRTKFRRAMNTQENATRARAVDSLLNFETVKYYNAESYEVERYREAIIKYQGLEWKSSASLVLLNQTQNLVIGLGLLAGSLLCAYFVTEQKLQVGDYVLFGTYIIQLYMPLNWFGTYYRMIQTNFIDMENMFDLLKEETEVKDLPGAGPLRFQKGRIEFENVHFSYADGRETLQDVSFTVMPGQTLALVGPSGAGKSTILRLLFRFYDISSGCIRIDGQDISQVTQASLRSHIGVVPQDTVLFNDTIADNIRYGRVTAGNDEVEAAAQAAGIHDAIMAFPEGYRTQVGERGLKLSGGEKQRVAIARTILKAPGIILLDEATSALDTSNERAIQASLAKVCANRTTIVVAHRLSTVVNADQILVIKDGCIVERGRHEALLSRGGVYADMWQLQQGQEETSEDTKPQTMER
Sequence of Integrin beta-1 (Homo sapiens) + Integrin alpha-4 (Homo sapiens) (P05556 whole entry, looked up): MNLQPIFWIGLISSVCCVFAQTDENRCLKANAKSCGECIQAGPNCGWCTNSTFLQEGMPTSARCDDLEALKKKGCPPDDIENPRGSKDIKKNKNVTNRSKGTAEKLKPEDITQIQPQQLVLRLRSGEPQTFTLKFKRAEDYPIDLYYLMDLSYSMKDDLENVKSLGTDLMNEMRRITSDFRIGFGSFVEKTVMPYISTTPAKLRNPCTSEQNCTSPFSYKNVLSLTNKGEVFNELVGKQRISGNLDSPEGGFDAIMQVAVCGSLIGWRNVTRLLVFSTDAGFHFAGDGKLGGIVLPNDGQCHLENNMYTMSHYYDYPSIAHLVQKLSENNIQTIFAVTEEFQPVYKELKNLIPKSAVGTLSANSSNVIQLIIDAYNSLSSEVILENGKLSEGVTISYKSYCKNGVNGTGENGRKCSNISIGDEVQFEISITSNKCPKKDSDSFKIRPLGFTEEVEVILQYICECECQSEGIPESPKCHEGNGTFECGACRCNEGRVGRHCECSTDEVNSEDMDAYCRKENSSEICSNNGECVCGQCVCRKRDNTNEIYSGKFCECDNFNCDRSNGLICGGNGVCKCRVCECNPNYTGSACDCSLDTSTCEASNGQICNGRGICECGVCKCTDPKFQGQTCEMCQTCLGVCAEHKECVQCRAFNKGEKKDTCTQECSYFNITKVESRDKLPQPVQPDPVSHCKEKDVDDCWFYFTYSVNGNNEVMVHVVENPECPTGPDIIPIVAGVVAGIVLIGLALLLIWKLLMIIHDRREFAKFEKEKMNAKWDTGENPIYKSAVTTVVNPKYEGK
Sequence of Integrin beta-1 (Homo sapiens) + Integrin alpha-4 (Homo sapiens) (P13612 whole entry, looked up): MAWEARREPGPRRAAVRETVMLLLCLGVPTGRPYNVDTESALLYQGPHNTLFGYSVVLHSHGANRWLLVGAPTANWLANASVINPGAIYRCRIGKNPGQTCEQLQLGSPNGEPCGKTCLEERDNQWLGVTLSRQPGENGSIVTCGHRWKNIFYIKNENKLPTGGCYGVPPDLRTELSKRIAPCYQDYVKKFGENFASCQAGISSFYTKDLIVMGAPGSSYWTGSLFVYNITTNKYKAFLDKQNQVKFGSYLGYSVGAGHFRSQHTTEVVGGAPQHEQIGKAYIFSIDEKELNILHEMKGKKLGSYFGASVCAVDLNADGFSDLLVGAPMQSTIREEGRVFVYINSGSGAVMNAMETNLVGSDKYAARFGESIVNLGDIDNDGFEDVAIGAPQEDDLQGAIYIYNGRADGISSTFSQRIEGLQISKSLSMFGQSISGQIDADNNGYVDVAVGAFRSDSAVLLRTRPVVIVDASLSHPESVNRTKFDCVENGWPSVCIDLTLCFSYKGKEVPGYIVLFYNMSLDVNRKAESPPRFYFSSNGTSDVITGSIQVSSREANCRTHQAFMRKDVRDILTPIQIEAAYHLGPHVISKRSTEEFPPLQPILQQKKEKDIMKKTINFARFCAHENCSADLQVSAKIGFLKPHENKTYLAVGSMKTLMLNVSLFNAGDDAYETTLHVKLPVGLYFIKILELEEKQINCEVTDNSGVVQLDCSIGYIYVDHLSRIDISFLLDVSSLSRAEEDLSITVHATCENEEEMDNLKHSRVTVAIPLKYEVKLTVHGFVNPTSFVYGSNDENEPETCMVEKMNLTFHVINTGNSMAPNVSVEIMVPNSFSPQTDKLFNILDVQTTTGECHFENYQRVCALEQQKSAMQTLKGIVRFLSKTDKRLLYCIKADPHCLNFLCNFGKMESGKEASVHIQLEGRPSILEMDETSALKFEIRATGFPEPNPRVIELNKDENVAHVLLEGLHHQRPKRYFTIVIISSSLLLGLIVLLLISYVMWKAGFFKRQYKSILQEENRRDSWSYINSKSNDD
Sequence of Beta-2 adrenergic receptor (Homo sapiens) (P07550 whole entry, looked up): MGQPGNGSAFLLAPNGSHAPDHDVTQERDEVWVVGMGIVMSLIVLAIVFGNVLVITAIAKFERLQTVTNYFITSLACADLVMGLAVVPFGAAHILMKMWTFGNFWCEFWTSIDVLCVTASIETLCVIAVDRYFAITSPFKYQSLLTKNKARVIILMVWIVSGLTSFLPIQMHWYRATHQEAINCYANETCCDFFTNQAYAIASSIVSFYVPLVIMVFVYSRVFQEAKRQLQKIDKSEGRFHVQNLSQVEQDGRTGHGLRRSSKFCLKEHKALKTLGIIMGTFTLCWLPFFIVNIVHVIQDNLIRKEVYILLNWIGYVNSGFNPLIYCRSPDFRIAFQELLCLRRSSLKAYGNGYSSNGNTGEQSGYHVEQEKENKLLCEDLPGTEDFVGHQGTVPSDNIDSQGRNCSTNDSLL

Broadly, the inhibition is the drop in the measured response relative to a control, in per cent. In the case of `Cc1ncc(C(=O)O)c(C(=O)O)c1N`, the double positive events in assay [1] was 52.2%. In addition, in assay [1], the vesicle binding response is 184% (inactive). Also, the inhibition was 4.42% (inactive) in assay [2], -2.62% (inactive) in [5] and 8% (inactive) in assay [9]. Further, in [3], the superoxide response (% of plate) is 110% (inactive). Further, the aptamer binding inhibition in assay [4] was 2% (inactive). Besides, in [6], the response is -3.73% (inactive). Also, the binding (% of control) in assay [7] is 100% (inactive). Further, the efflux inhibition (fraction of control) in [8] was -0.09 (inactive). For the same compound, the differentiation response in assay [10] was -14.7% (inactive).
In assay [1], `CC(=O)N=c1sc(S(N)(=O)=O)nn1C` came in with a double positive events of 48.1%. Also, the vesicle binding response in [1] is 166% (inactive). Moreover, the inhibition in [2] was -9.57% (inactive); in assay [5] it was -6.47% (inactive); in [9], 8% (inactive). For the same compound, the superoxide response (% of plate) in assay [3] was 97% (inactive). In addition, the aptamer binding inhibition in [4] is 4% (inactive). Besides, in assay [6], the response was -25.8% (inactive). For the same compound, the binding (% of control) in [7] is 99.6% (inactive). In addition, the efflux inhibition (fraction of control) in [8] was -0.01 (inactive). Further, the differentiation response in assay [10] was 11.1% (inactive).
As for `O=C(O)CCn1c(=S)n(CCC(=O)O)c2ccccc21`, in assay [1], the double positive events is 53.4%. For the same compound, the vesicle binding response in [1] was 162% (inactive). Further, the values for the inhibition in [2], in [5] and in [9] were 8.15% (inactive), 4.52% (inactive) and 5% (inactive), respectively. Further, the superoxide response (% of plate) in assay [3] was 112% (inactive). Further, in [4], the aptamer binding inhibition is 4% (inactive). In addition, in assay [6], the response is -0.83% (inactive). For the same compound, in [7], the binding (% of control) is 101% (inactive). Besides, in assay [8], the efflux inhibition (fraction of control) is -0.05 (inactive). Besides, the differentiation response in [10] is -6.66% (inactive).
In assay [1], `CNc1nc(N(C)C)nc(N(C)C)n1` came in with a double positive events of 62.1%. Moreover, in [1], the vesicle binding response was 64.3% (inactive). Moreover, the inhibition is -2.53% (inactive) in assay [2], 14.9% (inactive) in assay [5] and 11% (inactive) in assay [9]. Besides, the aptamer binding inhibition in assay [4] was -1% (inactive). The response in assay [11] was 8.29% (inactive); in assay [6] it was 3.55% (inactive). The binding (% of control) in assay [7] is 107% (inactive). In assay [8], the efflux inhibition (fraction of control) is 0.92 (active). Further, the differentiation response in assay [10] was 41.3% (inactive).
With `COc1ccc2nc(N3CCN(C(=O)c4ccc([N+](=O)[O-])o4)CC3)sc2c1`, the GFP response vs DMSO was 252% (active) in assay [12], 255% (active) in [13], 87% (inactive) in assay [14] and 243% (active) in assay [15]. Moreover, the percent response vs DMSO in assay [16] is 87.3% (inactive).
Regarding `O=C(NCCN1CCCCC1)c1c(O)c2ccccc2[nH]c1=O`, the double positive events in assay [1] stood at 61.8%. Besides, in assay [1], the vesicle binding response is 38% (inactive). Besides, the inhibition is -6.68% (inactive) in [2], 5.65% (inactive) in assay [5] and -4% (inactive) in assay [9]. Moreover, the aptamer binding inhibition in [4] is -4% (inactive). Further, the response is 0.73% (inactive) in assay [11] and 3.25% (inactive) in assay [6]. The binding (% of control) in assay [7] was 109% (inactive). Besides, the efflux inhibition (fraction of control) in assay [8] was 0.49 (active). Also, the differentiation response in assay [10] is 21.8% (inactive).
As to `O=C(COc1cccnc1[N+](=O)[O-])Nc1ccc(Cl)cc1F`, the GFP response vs DMSO in assay [12] is 99.2% (inactive); in [13], 101% (inactive); in [14] it was 99.5% (inactive); in assay [15] it was 103% (inactive). The percent response vs DMSO in assay [16] is 97.4% (inactive).
As for `Cc1[nH]c2ccccc2c1C(=O)CN1CCCC1`, the double positive events in assay [1] was found to be 61.6%. For the same compound, the vesicle binding response in [1] is 26% (inactive). The inhibition in [2] was -4.6% (inactive); in assay [5], 4.83% (inactive); in assay [9] it was 48% (inactive). The aptamer binding inhibition in [4] is -4% (inactive). The response was 7.28% (inactive) in [11] and -0.48% (inactive) in assay [6]. Moreover, the binding (% of control) in assay [7] is 110% (inactive). Moreover, the efflux inhibition (fraction of control) in assay [8] is 0.24 (inactive). In assay [10], the differentiation response was 28.6% (inactive).
